# ATXN viability: reduces viability in counter-screen for ATXN expression inhibitors | S2 cells (HEK-293 line with an ATXN2-luciferase reporter) viability, CellTiter-Fluor protease fluorescence, 24 h | Potency, µM (titrated, usually from 56.7 µM), most hits filed as cytotoxic | hit rate 0.49% among 400,000 | AID 651635; also: potency is read from the fitted curve at half-maximal effect; nearly all actives have a fitted effect of over 40% in size
# IL1B secr inh: inflammasome signaling inhibition, IL-1 beta readout; THP-1 LPS/ATP IL-1B secretion, AlphaLISA, 16 h; stronger effect = lower value; activity change, % at 57.5 µM; hit rate 4.7% among 360,000; AID 743279; in the data active = activity change below about -50%; inconclusive = mostly about -30% to -49%; also: % is scaled to controls: 0 for no effect and ±100 for the full control effect
#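 Secreted IL-1B measured by AlphaLISA bead assay after 16 h compound exposure of THP-1 cells; compounds (final up to 57.5 uM) added 1 h before LPS (250 ng/mL) and ATP (1.25 mM) stimulation; lower signal means less secretion.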
# HepG2 tox-1: kills HepG2 cells in TGF-b inhibitor counter-screen; AID 588856; hit rate 0.76% among 410,000; HepG2 CAGA-GFP viability, ATP luminescence, 18 h; Potency, µM (titrated, usually from 46.1 µM), for the others: top-dose activity change, negative = cytotoxicity, most hits filed as cytotoxic; also: potency is read from the fitted curve at half-maximal effect
#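 HepG2 CAGA-GFP cells (1000/well, DMEM with 1% FBS) received compound, then TGF-beta at 500 pg/mL final, and were incubated 18 hours at 37 degrees C. Viability was read by CellTiter-Glo luminescence. Media-only wells were set as complete cell-killing and DMSO as no toxicity.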
# ATXN2 expr inh: inhibitors of ATXN2 expression; Potency, µM (titrated, usually from 57 µM), for the others: at the top dose activity change, negative = inhibition, hits mostly inhibitors; hit rate 0.72% among 360,000; AID 1745845; HEK-293 ATXN2-luciferase reporter, luminescence, 24 h; also: potency is read from the fitted curve at half-maximal effect; % is scaled to controls: 0 for no effect and ±100 for the full control effect; nearly all actives have a fitted effect of over 55% in size
#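 qHTS (up to 57 uM final) was run with 24 h compound exposure of reporter cells at 37 °C. Each well was multiplexed: SteadyGlo luminescence measured ATXN2-luciferase expression after a fluorogenic Gly-Phe-AFC viability readout (25 uM final).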
# TGFb SMAD3 inh: TGF-b pathway inhibition; Potency, µM (highest dose often 46.1 µM), for the others: top-dose activity, negative = inhibition, usual class: inhibitors; HepG2 CAGA-GFP TGF-b/SMAD3 reporter, GFP fluorescence, 18 h; TGF-beta stimulated, 500 pg/mL final; hit rate 1.2% among 410,000; also: potency is read from the fitted curve at half-maximal effect; % is scaled to controls: 0 for no effect and ±100 for the full control effect; nearly all actives have a fitted effect of over 65% in size
#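 HEPG2 CAGA-GFP, 1000 cells/well; 2 h settle, 37 C; cpd via pin tool; TGF-b 500 pg/mL final; 18 h, 37 C; GFP imaging ex488/em500-530; %Activity normalised to -TGF-b and +DMSO controls; CRC fit, curve class.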
# TGFb CAGA inh: TGF-b pathway inhibition, cherry-pick retest. shares compounds with TGFb SMAD3 inh. HepG2 CAGA-GFP TGF-b reporter, GFP fluorescence, 18 h; cells stimulated with TGF-beta, 500 pg/mL. Potency, µM (top dose mostly 46.1 µM), without a hit: at the top dose activity, negative = inhibition, actives largely listed as inhibitors. hit rate 63% among 1,600. AID 720534; also: potency is read from the fitted curve at half-maximal effect; % is scaled to controls: 0 for no effect and ±100 for the full control effect; nearly all actives have a fitted effect of over 65% in size
# HepG2 tox-2: counter-screen for TGF-b inhibitors: cytotoxicity in HepG2 cells. Potency, µM (top dose mostly 46.1 µM), for the others: at the top dose activity, negative = cytotoxicity, most hits filed as inhibitors. hit rate 27% among 1,600. shares compounds with TGFb SMAD3 inh. HepG2 CAGA-GFP viability, ATP luminescence, 18 h; cells stimulated with TGF-beta, 500 pg/mL. AID 720535; also: potency is read from the fitted curve at half-maximal effect; % is scaled to controls: 0 for no effect and ±100 for the full control effect; nearly all actives have a fitted effect of over 70% in size
# CCL64 TGFb inh: TGF-b inhibition, CCL64 orthogonal assay; shares compounds with TGFb SMAD3 inh; CCL64 CAGA-GFP reporter, TGF-b stimulated, GFP fluorescence, 18 h; Potency, µM (doses to about 46.1 µM), inactives show at the highest dose activity, negative = inhibition, hits mostly inhibitors; hit rate 41% among 1,600; also: potency is read from the fitted curve at half-maximal effect; nearly all actives have a fitted effect of over 65% in size
# COP TGFb inh: blocks TGF-b signaling in HepG2 COP reporter; hit rate 3% among 1,600; shares compounds with TGFb SMAD3 inh; Potency, µM (series often up to 46.1 µM), without a hit: at the highest dose activity, negative = inhibition, usual class: inhibitors; HepG2 COP-GFP TGF-b reporter, GFP fluorescence, 18 h; cells stimulated by added recombinant TGF-beta; AID 720537; also: potency is read from the fitted curve at half-maximal effect; nearly all actives have a fitted effect of over 70% in size
# * hit, by the source's call; i = inactive; ? = inconclusive; · = no result given. The list is not random: actives were taken first. Their share in the collection is about 5.7%. Unless noted, calls follow the shape of the dose curve; as a rule, active = well fitted curve in the direction sought with a large enough effect; inconclusive = small, poorly fitted or top-dose-only effect, or another doubt; inactive = no such curve, though single readings can be large; an effect the other way counts as inactive or inconclusive.
SMILES,ATXN viability,IL1B secr inh,HepG2 tox-1,ATXN2 expr inh,TGFb SMAD3 inh,TGFb CAGA inh,HepG2 tox-2,CCL64 TGFb inh,COP TGFb inh
CCN(Cc1ccccc1)C(=O)Cn1c(=O)n(-c2ccc(C)c(C)c2)c(=O)c2c(C)c(C)sc21,i,·,-15%,-5%,?,·,·,·,·
COc1ccccc1/C=C(\C)C(=O)c1c(C)cc(C)[nH]c1=O,i,0,7%,-7%,-6%,·,·,·,·
COC(=O)[C@]1(Cc2ccccc2)N[C@H](CN(C)C(=O)Nc2ccc(C(F)(F)F)cc2)[C@@H]2C(=O)N(Cc3ccccc3)C(=O)[C@@H]21,i,?,-29%,-25%,10µM*,21µM*,-27%,8.2µM*,-4%
c1ccc(-c2cc3nc(NCC4CC4)nc(NCC4CCCCC4)c3s2)cc1,14µM*,-109*,18µM*,?,10µM*,23µM*,7.3µM*,5.2µM*,-36%
O=C(COc1cccc2ccccc12)Nc1ccc(Cl)cc1C(=O)O,i,56,-17%,57%,11µM*,16µM*,8.2µM*,?,55%
CCOc1ccc(CCN2C(=S)N([C@@H](Cc3ccc(O)cc3)CN3CCC[C@@H]3CN3C(=S)NC[C@@H]3Cc3ccccc3)C[C@@H]2Cc2ccc(O)cc2)cc1,?,?,-1%,0%,8.9µM*,6.5µM*,?,5.8µM*,44%
O=C(COc1ccccc1C(=O)Nc1ccccc1)Nc1cccc([N+](=O)[O-])c1,·,·,-1%,·,-2%,·,·,·,·
CCN(Cc1ccccc1)c1ccc(/C=C/c2nccc3ccccc23)cc1,·,·,-13%,·,0%,·,·,·,·
CC(C)c1ccc(/C=C(\c2nc3ccccc3[nH]2)S(=O)(=O)c2ccccc2)cc1,?,-103*,10µM*,?,7.9µM*,16µM*,10µM*,4.6µM*,-17%
COc1ccccc1N1CCN(C(=O)c2cc3c(=O)n(C)c4ccccc4c3s2)CC1,i,·,-25%,-17%,-21%,·,·,·,·
COc1ccc(C(=O)/C(C#N)=N/Nc2ccccc2[N+](=O)[O-])cc1,?,-22,-18%,-9%,1.1µM*,10µM*,?,?,1%
COC(=O)c1sccc1NC(=O)CN1CCN(c2ccc(F)cc2)CC1,i,-18,-17%,-26%,11µM*,?,?,-3%,10%
CC(C)c1ccc(Nc2ncnc3c2nc2n3CCCC2)cc1,·,·,-36%,·,-34%,·,·,·,·
CCN(Cc1ccccc1)C(=O)Cn1c(=O)n(-c2ccccc2)c(=O)c2c1c1cc(C)ccc1n2C,?,·,6%,6%,-1%,·,·,·,·
O=[N+]([O-])c1ccc(NC(=S)NCCc2ccc(Cl)cc2)cc1,?,-55*,11µM*,?,6.3µM*,15µM*,21µM*,4.6µM*,97%
O=C(CCc1nnc2n(Cc3ccc(Cl)cc3)c(=O)c3ccccc3n12)NCCCN1CCOCC1,i,0,1%,3%,0%,·,·,·,·
CCOc1ccc(C(=O)N(Cc2nc(-c3cccc(C)c3)no2)C(C)C)cc1,i,·,-42%,?,?,·,·,·,·
COc1ccc(-c2nc3scc(CCNS(=O)(=O)c4ccc5c(c4)OCCO5)n3n2)cc1,·,·,-11%,·,0%,·,·,·,·
CCCOc1ccc(F)cc1-c1cc(C(=O)Nc2ccc(C)c(NS(C)(=O)=O)c2)[nH]n1,i,-11,-30%,0%,18µM*,?,?,23µM*,50%
COc1ccc(-n2c(C)c([N+](=O)[O-])c3ccc(O)cc32)cc1,·,·,·,37%,·,·,·,·,·
COc1cc(/C=C2/CCCC(C(=O)C(F)(F)F)=C2O)ccc1O,i,-24,-11%,31%,9%,·,·,·,·
CC1Sc2ccc(S(=O)(=O)CCC(=O)N3CCN(c4cccc(Cl)c4)CC3)cc2NC1=O (centres undefined),i,0,-14%,?,16µM*,18µM*,?,?,26%
COc1ccc(C)c2sc(N(CCCN(C)C)C(=O)c3ccc(S(=O)(=O)N4CCc5ccccc5C4)cc3)nc12,·,-96*,7.1µM*,28µM*,5µM*,4.6µM*,5.2µM*,5.2µM*,?
O=C(Nc1ccccc1)c1cccc(C(=O)Nc2ccccc2)n1,?,4,-3%,11%,2%,·,·,·,·
CC(=O)c1ccc(Nc2nc(-c3ccccc3)nc3ccccc23)cc1,?,-60*,-22%,-26%,-6%,-11%,-10%,-6%,-18%
SMILES,ATXN viability,IL1B secr inh,HepG2 tox-1,ATXN2 expr inh,TGFb SMAD3 inh,TGFb CAGA inh,HepG2 tox-2,CCL64 TGFb inh,COP TGFb inh
CCN(CC)c1cc(C)c2cc(NC(=O)c3ccccc3Cl)ccc2n1,?,·,-33%,-17%,11%,·,·,·,·
COc1ccc2nc(Nc3nc(CSc4nc5ccccc5[nH]4)cc(=O)[nH]3)nc(C)c2c1,i,-95*,4%,0%,2.8µM*,8.2µM*,?,18µM*,26%
COc1ccc2c(c1)sc1nc(-c3ccccc3)cn12,i,?,-69%,?,10µM*,?,?,15µM*,-15%
O=C(Nc1ccc2oc(-c3ccncc3)nc2c1)c1ccc([N+](=O)[O-])o1,?,-91*,-24%,2%,5.6µM*,6.5µM*,?,?,16%
Cc1noc(/C=C/c2cccs2)c1S(=O)(=O)N1CCC(C(=O)NCc2ccccc2Cl)CC1,·,·,-23%,·,-6%,·,·,·,·
CC(=O)N1CCc2c(sc3c2c(=O)n(-c2cc(Cl)ccc2C)c(=O)n3C)C1,i,·,-26%,7%,2%,·,·,·,·
COc1ccccc1CCC(=O)N(C)CC(=O)Nc1ccc(Cl)c(C(F)(F)F)c1,i,0,-9%,-8%,11µM*,?,-20%,?,-1%

# Screening results (PubChem)
